Records with an inconclusive call do not appear. Calls of active or inactive are those of the source. The call rests on the fitted dose curve; in most records, active means well fitted cell-killing curve with a large enough effect; inconclusive means small, poorly fitted or top-dose-only effect; inactive means flat fitted curve, though single readings scatter.
Experiment: Cell Viability - H-4-II-E (AID 543); further: on the % scale 0 is the no-effect control and ±100 the full control effect; nearly all actives have a fitted effect of over 35% in size
Details: H-4-II-E rat hepatoma viability; series mostly up to 92.2 µM; activity change, negative = cytotoxic: at the top concentration
In short: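 Cells seeded at 1500 per well and rested 5 hr; compounds added; 40 hr incubation at 37 °C; CellTiter-Glo added, 20 min at room temperature; luminescence read. Hill-equation fits gave AC50.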
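Further: cells exposed to compound for 40 hours.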

| Structure (SMILES) | activity change, negative = cytotoxic |
| --- | --- |
| Cc1cc(C)c(N)cc1C | -12.5% (inactive) |
| Cc1cccc2ccccc12 | -3.23% (inactive) |
| C=C(C)C(=O)OCC(C)C | -3.14% (inactive) |
| O=Cc1ccc(C(=O)O)cc1 | 1.89% (inactive) |
| CCOc1cc(OCC)c(C(C)=O)cc1OCC | -19.4% (inactive) |
| CCCCC(CC)CNCC(CC)CCCC (stereo not drawn) | -5.78% (inactive) |
| C=CCOC(=O)COCCC(C)C | -6.44% (inactive) |
| ICCc1ccccc1 | -0.354% (inactive) |
| Cc1ccccc1C(N)=O | -2.76% (inactive) |
| CNC(=O)c1ccccc1 | -4.62% (inactive) |
| ClCCl | -4.97% (inactive) |
| CCOc1ccc(NC(C)=O)cc1N | 1.18% (inactive) |
| Nc1ccc(F)cc1F | -7.98% (inactive) |
| CC(=O)c1ccc([N+](=O)[O-])cc1 | -5.1% (inactive) |
| CCCCN(CCO)CCCC | -5.25% (inactive) |
| BrC(Br)C(Br)Br | -4.32% (inactive) |
| Nc1nc(CC(=O)O)cs1 | -10.1% (inactive) |
| O=[N+]([O-])c1cc(C(F)(F)F)ccc1Cl | 1.19% (inactive) |
| Cc1ccc(C(C)(C)C)cc1 | -0.741% (inactive) |
| CC(C)=CCl | 3.74% (inactive) |

| Structure (SMILES) | activity change, negative = cytotoxic |
| --- | --- |
| O=Cc1ccc(Cl)cc1 | 2.45% (inactive) |
| NC(=O)c1cccc([N+](=O)[O-])c1 | -7.75% (inactive) |
| C=CCn1c(=O)n(CC=C)c(=O)n(CC=C)c1=O | -0.684% (inactive) |
| Cc1cc(C)cc([N+](=O)[O-])c1 | -1.8% (inactive) |
| CC(=O)OC(C)C | -3.2% (inactive) |
| CCC(=O)/C=C/C1C(C)=CCCC1(C)C (stereo not drawn) | -1.11% (inactive) |
| CC(=O)CCc1ccccc1 | 3.76% (inactive) |
| CCCCOCCOCCOCCCC | 1.83% (inactive) |
| Cc1cc(C(=O)O)ccc1[N+](=O)[O-] | -7.51% (inactive) |
| Cc1cccc(C)c1O | -5.45% (inactive) |
| O=c1[nH][nH]c(=O)c2cc([N+](=O)[O-])ccc12 | -6.36% (inactive) |
| CC(C)CCOC(=O)/C=C/c1ccccc1 | -1.27% (inactive) |
| NC(=O)CCCCC(N)=O | 4.42% (inactive) |
| ON=C1CCCCC1 | -7.56% (inactive) |
| CC(=O)Nc1ccccc1C | 0.577% (inactive) |
| COC(=O)CS | -6.58% (inactive) |
| Cc1ccc2cccnc2c1 | -1.44% (inactive) |
| Cc1cccc([N+](=O)[O-])c1C(=O)O | -5.58% (inactive) |
| CCOc1cccc(N)c1 | -5.73% (inactive) |

Experiment: Cell Viability - SH-SY5Y (AID 544);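 further: 0% = DMSO alone and -100% = 100 µM tamoxifen; nearly all actives have a fitted effect of over 55% in size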
Details: SH-SY5Y neuroblastoma cell viability; viability change, negative = cytotoxic: at 92.2 µM (top of the series)
In short: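 Cells were plated at 1500 per well and allowed 5 hr at 37 °C. Compounds were added across a concentration range and incubated 40 hr at 37 °C. CellTiter-Glo was added for 20 min at room temperature before luminescence reading.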

| Structure (SMILES) | viability change, negative = cytotoxic |
| --- | --- |
| Cc1cc(C)c(N)cc1C | 1.35% (inactive) |
| Cc1cccc2ccccc12 | -9.46% (inactive) |
| C=C(C)C(=O)OCC(C)C | -0.144% (inactive) |
| O=Cc1ccc(C(=O)O)cc1 | -13.9% (inactive) |
| CCOc1cc(OCC)c(C(C)=O)cc1OCC | -23% (inactive) |
| CCCCC(CC)CNCC(CC)CCCC (stereo not drawn) | -2.83% (inactive) |
| C=CCOC(=O)COCCC(C)C | -7.73% (inactive) |
| ICCc1ccccc1 | -96.6% (active) |
| Cc1ccccc1C(N)=O | -8.16% (inactive) |
| CNC(=O)c1ccccc1 | -11.8% (inactive) |
| ClCCl | -11.2% (inactive) |
| CCOc1ccc(NC(C)=O)cc1N | -9.77% (inactive) |
| Nc1ccc(F)cc1F | 2.83% (inactive) |
| CC(=O)c1ccc([N+](=O)[O-])cc1 | -5.65% (inactive) |
| CCCCN(CCO)CCCC | -3.23% (inactive) |
| BrC(Br)C(Br)Br | -13.2% (inactive) |
| Nc1nc(CC(=O)O)cs1 | -6.8% (inactive) |
| O=[N+]([O-])c1cc(C(F)(F)F)ccc1Cl | 11.6% (inactive) |
| Cc1ccc(C(C)(C)C)cc1 | 3.15% (inactive) |
| CC(C)=CCl | -0.502% (inactive) |

| Structure (SMILES) | viability change, negative = cytotoxic |
| --- | --- |
| O=Cc1ccc(Cl)cc1 | 1% (inactive) |
| NC(=O)c1cccc([N+](=O)[O-])c1 | -3.08% (inactive) |
| C=CCn1c(=O)n(CC=C)c(=O)n(CC=C)c1=O | -4.97% (inactive) |
| Cc1cc(C)cc([N+](=O)[O-])c1 | 0.593% (inactive) |
| CC(=O)OC(C)C | -4.73% (inactive) |
| CCC(=O)/C=C/C1C(C)=CCCC1(C)C (stereo not drawn) | -7.09% (inactive) |
| CC(=O)CCc1ccccc1 | -0.385% (inactive) |
| CCCCOCCOCCOCCCC | -0.502% (inactive) |
| Cc1cc(C(=O)O)ccc1[N+](=O)[O-] | -10.1% (inactive) |
| Cc1cccc(C)c1O | 3.17% (inactive) |
| O=c1[nH][nH]c(=O)c2cc([N+](=O)[O-])ccc12 | 0.069% (inactive) |
| CC(C)CCOC(=O)/C=C/c1ccccc1 | 5.65% (inactive) |
| NC(=O)CCCCC(N)=O | -5.38% (inactive) |
| ON=C1CCCCC1 | 0.798% (inactive) |
| CC(=O)Nc1ccccc1C | -2.23% (inactive) |
| COC(=O)CS | -10.8% (inactive) |
| Cc1ccc2cccnc2c1 | -3% (inactive) |
| Cc1cccc([N+](=O)[O-])c1C(=O)O | -1.07% (inactive) |
| CCOc1cccc(N)c1 | -7.14% (inactive) |
